The record followed here is PubChem BioAssay.

Assay [1] is described as follows: antimalarial activity against Dd2 strain (AID 2302;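 active means growth inhibition above 50% at the single 2 µM test dose, taken to imply half-maximal potency below 2 µM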;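 further: 0% = DMSO untreated growth and 100% = chloroquine plus artemisinin killed control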). The conditions noted are these: P. falciparum Dd2 in RBCs, LDH growth readout, 72 h; at 2 µM; active compounds read high.
A short description of assay [2]: HepG2 cytotoxicity, primary screen, cytotoxicity control for P. falciparum antimalarial project, cell-based, ATP luminescence (AID 2303;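 active means inhibition above 50%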;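 further: 0% = DMSO wells and 100% = digitonin-killed cells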). The conditions noted are these: HepG2 viability, 24-48 h, at 10 µM, active compounds read high.
The target of assay [3] is L-lactate dehydrogenase (Plasmodium falciparum (isolate CDC / Honduras)) (UniProt Q27743). Briefly: PfLDH activity inhibition – cell lysate, 3D7 strain, counter-screen for P. falciparum growth inhibition project (AID 2304).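 Further: 0% = vehicle and 100% = reference inhibitor.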 The conditions noted are these: P. falciparum 3D7 crude extract, LDH APAD/NBT absorbance; at 2 µM; active compounds read high.
Assay [4] is described as follows: inhibition of 3D7 malaria parasite growth – strain 3D7 (AID 2306).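 Further: 0% = DMSO wells and 100% = chloroquine plus artemisinin control wells.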 The conditions noted are these: P. falciparum 3D7 erythrocytic growth, LDH absorbance, 72 h; at 2 µM; active compounds read high.
Assay [5] concerns the target Calcium-dependent protein kinase 1 (Plasmodium falciparum (isolate 3D7)) (UniProt P62344). Briefly: PfCDPK1 kinase inhibitors, biochemical, TCAMS library (AID 1159585; cut-off not given, nearly all actives have IC50 up to about 0.98 µM;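 further: inhibitors leave more ATP so luminescence rises with inhibition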). The conditions noted are these: recombinant PfCDPK1, Kinase-Glo ATP depletion luminescence.
Assay [6] has as its target Plasmodium falciparum protein kinase 6 (PK6, PF3D7_1337100) (UniProt Q8IDW1). Briefly: PfPK6 kinase inhibitors, biochemical, TCAMS library (AID 1159586). The conditions noted are these: recombinant PfPK6, Kinase-Glo ATP depletion luminescence. On the technique in general: Kinase-Glo measures the ATP left after a reaction by luminescence.
Assay [7] addresses Protein kinase 7 (PK7), Plasmodium falciparum 3D7 (PF3D7_0213400) (UniProt Q7YTF7). In words: inhibition of Plasmodium PK7 catalytic activity – biochemical, TCAMS antimalarial set, Kinase-Glo luminescence (AID 1159587). Conditions: recombinant PfPK7, Kinase-Glo ATP depletion luminescence.
Assay [8] has as its target Calcium-dependent protein kinase 4 (Plasmodium falciparum (isolate 3D7)) (UniProt Q8IBS5). In words: PfCDPK4 kinase inhibitors, biochemical, TCAMS library (AID 1159588; cut-off not given, nearly all actives have IC50 up to about 0.91 µM). The conditions noted are these: recombinant PfCDPK4, Kinase-Glo ATP depletion luminescence.

Values without a mark were called inactive. For some of these results: Results with a measured potency or affinity are listed apart. Active and inactive are the calls of the source. Unless noted, how the calls were made is not given here.

Calcium-dependent protein kinase 4 (Plasmodium falciparum (isolate 3D7)), sequence (Q8IBS5 whole entry, looked up): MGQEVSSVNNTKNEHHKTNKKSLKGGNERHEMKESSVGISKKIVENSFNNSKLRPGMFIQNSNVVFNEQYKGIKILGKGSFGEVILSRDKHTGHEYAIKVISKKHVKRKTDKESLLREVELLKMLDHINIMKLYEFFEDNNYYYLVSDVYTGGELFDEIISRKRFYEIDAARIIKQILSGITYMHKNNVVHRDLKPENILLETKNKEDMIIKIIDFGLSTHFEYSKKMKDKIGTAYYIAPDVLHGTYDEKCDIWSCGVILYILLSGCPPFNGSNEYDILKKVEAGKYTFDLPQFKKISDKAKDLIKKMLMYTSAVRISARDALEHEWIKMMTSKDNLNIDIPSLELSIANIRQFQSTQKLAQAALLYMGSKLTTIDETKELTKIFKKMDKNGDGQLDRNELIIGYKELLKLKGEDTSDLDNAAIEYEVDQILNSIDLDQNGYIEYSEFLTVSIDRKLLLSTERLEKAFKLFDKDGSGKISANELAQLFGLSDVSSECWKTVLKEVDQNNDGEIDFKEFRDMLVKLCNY
Protein kinase 7 (PK7), Plasmodium falciparum 3D7 (PF3D7_0213400), sequence (Q7YTF7 1-343): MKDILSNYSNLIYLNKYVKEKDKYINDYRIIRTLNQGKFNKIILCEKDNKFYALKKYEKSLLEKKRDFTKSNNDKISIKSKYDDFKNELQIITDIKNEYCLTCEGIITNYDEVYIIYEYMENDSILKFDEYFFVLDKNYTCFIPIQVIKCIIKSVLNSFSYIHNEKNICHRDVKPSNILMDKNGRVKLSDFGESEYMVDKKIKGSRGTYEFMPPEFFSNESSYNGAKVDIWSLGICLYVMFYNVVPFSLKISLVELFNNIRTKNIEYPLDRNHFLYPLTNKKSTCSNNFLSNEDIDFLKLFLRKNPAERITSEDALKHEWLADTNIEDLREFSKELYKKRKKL
Plasmodium falciparum protein kinase 6 (PK6, PF3D7_1337100), sequence (Q8IDW1 1-305): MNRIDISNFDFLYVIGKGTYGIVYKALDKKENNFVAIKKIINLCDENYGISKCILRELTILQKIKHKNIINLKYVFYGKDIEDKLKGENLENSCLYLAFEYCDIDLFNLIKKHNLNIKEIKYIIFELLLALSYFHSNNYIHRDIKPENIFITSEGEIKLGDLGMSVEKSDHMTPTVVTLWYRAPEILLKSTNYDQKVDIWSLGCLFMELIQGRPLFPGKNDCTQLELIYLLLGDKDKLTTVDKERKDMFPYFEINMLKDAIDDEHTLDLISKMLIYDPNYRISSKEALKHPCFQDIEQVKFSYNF
Calcium-dependent protein kinase 1 (Plasmodium falciparum (isolate 3D7)), sequence (P62344 whole entry, looked up): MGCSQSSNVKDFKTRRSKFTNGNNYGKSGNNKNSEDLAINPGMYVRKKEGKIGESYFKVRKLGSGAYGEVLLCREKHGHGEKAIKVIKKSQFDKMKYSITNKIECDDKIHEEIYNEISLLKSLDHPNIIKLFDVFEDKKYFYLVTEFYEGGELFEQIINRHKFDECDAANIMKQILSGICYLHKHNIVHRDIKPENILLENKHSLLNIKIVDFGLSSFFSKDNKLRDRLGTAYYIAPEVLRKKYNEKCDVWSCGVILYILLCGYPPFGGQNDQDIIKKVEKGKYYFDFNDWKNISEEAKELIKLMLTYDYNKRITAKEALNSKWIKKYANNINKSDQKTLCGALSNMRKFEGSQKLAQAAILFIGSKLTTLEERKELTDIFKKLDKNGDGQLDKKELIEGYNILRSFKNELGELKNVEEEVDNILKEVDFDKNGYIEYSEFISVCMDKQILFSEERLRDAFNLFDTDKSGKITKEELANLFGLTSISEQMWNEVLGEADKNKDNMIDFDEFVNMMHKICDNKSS
L-lactate dehydrogenase (Plasmodium falciparum (isolate CDC / Honduras)), sequence (Q27743 whole entry, looked up): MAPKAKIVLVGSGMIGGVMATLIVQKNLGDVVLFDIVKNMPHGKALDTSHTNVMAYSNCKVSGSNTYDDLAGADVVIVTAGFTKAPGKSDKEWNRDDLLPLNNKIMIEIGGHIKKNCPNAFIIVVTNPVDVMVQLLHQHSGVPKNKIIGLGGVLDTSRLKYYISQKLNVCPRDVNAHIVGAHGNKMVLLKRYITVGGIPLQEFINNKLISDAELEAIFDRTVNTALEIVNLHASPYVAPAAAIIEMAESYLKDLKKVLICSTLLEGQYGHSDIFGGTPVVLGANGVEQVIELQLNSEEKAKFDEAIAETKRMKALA

For orientation: inhibition means the drop in the measured response relative to a control, in per cent. For the compound `COCCCNc1sc(S(=O)(=O)c2ccccc2)nc1S(=O)(=O)c1ccc(Cl)cc1`, the growth inhibition in assay [1] is 87% (active); in assay [4], 95% (active). Besides, the inhibition was -7% in assay [2] and 4% in assay [3]. In addition, the outcome in assay [5], in assay [6], in assay [7] and in assay [8] was inactive.

Regarding `CC(CN1CCN(C)CC1)C(=O)Nc1cccc(-c2cccc(-c3nc4ccc(F)cc4[nH]3)c2)c1` (stereo not given), the growth inhibition in assay [1] is 78% (active); in assay [4], 101% (active). Besides, the inhibition in assay [2] is 23%; in assay [3] it was -2%. Further, the outcome in assay [5], in assay [6], in assay [7] and in assay [8] was inactive.

As for `COc1ccccc1-c1sccc1C(=O)NC1(c2cc(Cl)cc(Cl)c2)CCCC1`, the growth inhibition is 95% (active) in assay [1] and 88% (active) in assay [4]. In addition, the inhibition was -5% in assay [2] and -3% in assay [3]. Besides, the result in assay [5], in assay [6], in assay [7] and in assay [8] was inactive.

For `O=C(NCc1ccccc1)Nc1cccc(-c2cccc(-c3nc4ccc(C(F)(F)F)cc4[nH]3)c2)c1`, the growth inhibition in assay [1] was 30%; in assay [4], 95% (active). The inhibition in assay [2] was 56% (active); in assay [3], 0%. Moreover, the outcome in assay [5], in assay [6], in assay [7] and in assay [8] was inactive.

For the compound `Cc1cccc2[nH]c(-c3ccc(-c4ccc(CN5CCN(c6ccc(C#N)cn6)CC5)cc4)s3)nc12`, the growth inhibition in assay [1] was 44%; in assay [4], 98% (active). For the same compound, the inhibition is 10% in assay [2] and 2% in assay [3]. Moreover, the result in assay [5], in assay [6], in assay [7] and in assay [8] was inactive.

In the case of `CS(=O)(=O)n1c(CN2CCN(c3ncc(C(F)(F)F)cc3Cl)CC2)nc2ccccc21`, the growth inhibition was 59% (active) in assay [1] and 83% (active) in assay [4]. Also, the results for the inhibition in assay [2] and in assay [3] were -2% and -4%, respectively. Moreover, the result in assay [5], in assay [6], in assay [7] and in assay [8] was inactive.

As for `O=c1cc(-c2cccc(C(F)(F)F)c2)nc(Nc2ccc(Cl)c(Cl)c2)[nH]1`, the growth inhibition in assay [1] and in assay [4] was 97% (active) throughout. Moreover, the inhibition is 57% (active) in assay [2] and -2% in assay [3]. In addition, the result in assay [5], in assay [6], in assay [7] and in assay [8] was inactive.

With `O=C(NCCN1CCCC1)c1ccc(-c2ccc(-c3nc4ccccc4[nH]3)s2)cc1`, the growth inhibition in assay [1] is 3%; in assay [4], 92% (active). In addition, the inhibition in assay [2] is 22%; in assay [3], -2%. The outcome in assay [5], in assay [6], in assay [7] and in assay [8] was inactive.

Consider `FC(F)(F)c1ccc2nc(-c3ccc(-c4ccc(CNCc5cnn(-c6ccccc6)n5)cc4)s3)[nH]c2c1`, for which the growth inhibition in assay [1] was 89% (active); in assay [4], 100% (active). Moreover, the inhibition in assay [2] is 27%; in assay [3] it was -2%. The outcome in assay [5], in assay [6], in assay [7] and in assay [8] was inactive.

In the case of `Cc1cc(Nc2ccc(C(C)(C)C)cc2)c2[nH]ncc2n1`, the growth inhibition is 63% (active) in assay [1] and 83% (active) in assay [4]. Further, the inhibition in assay [2] was 31%; in assay [3], 0%. Also, the result in assay [5], in assay [6], in assay [7] and in assay [8] was inactive.

Consider `Cc1noc(C)c1-c1ccc2c(Nc3nccc4ccccc34)c(C(N)=O)cnc2c1`, for which the growth inhibition in assay [1] was 99% (active); in assay [4], 100% (active). For the same compound, the inhibition in assay [2] is 100% (active); in assay [3] it was 1%. Moreover, the result in assay [5], in assay [6], in assay [7] and in assay [8] was inactive.

Turning to `COc1ccc(C2c3cc(OC)c(OC)cc3C(=NO)C2C)cc1OC` (stereo not given), the values for the growth inhibition in assay [1] and in assay [4] were 6% and 90% (active), respectively. In addition, the figures for the inhibition in assay [2] and in assay [3] were 20% and -2%, respectively. The outcome in assay [5], in assay [6], in assay [7] and in assay [8] was inactive.

For the compound `O=C(Nc1ccc(Cl)c(C(F)(F)F)c1)N[C@H]1CCN(CCCCCNC(=O)[C@@H]2C[C@H]2c2ccc(Cl)c(Cl)c2)C1`, the growth inhibition in assay [1] was -2%; in assay [4], 94% (active). In addition, the inhibition was 39% in assay [2] and 0% in assay [3]. The result in assay [5], in assay [6], in assay [7] and in assay [8] was inactive.

For the compound `Cc1cccc2[nH]c(-c3ccc(-c4ccc(NC(=O)Nc5ccsc5)cc4)cc3)nc12`, the figures for the growth inhibition in assay [1] and in assay [4] were 70% (active) and 101% (active), respectively. For the same compound, the inhibition was 49% in assay [2] and 5% in assay [3]. Besides, the outcome in assay [5], in assay [6], in assay [7] and in assay [8] was inactive.

In the case of `O=C(Nc1ccc2c(c1)CCC2)c1ccc(N2CCN(c3ccncc3)CC2)cn1`, the growth inhibition is 58% (active) in assay [1] and 99% (active) in assay [4]. Moreover, the inhibition in assay [2] was 56% (active); in assay [3], 2%. For the same compound, the result in assay [5], in assay [6], in assay [7] and in assay [8] was inactive.

Turning to `Cc1ccc(C(=O)NC2CC2)cc1-c1ccc2c(cnn2S(=O)(=O)c2ccc(F)cc2)c1`, the growth inhibition in assay [1] was 69% (active); in assay [4], 93% (active). Also, the inhibition in assay [2] was 7%; in assay [3], -2%. Besides, the outcome in assay [5], in assay [6], in assay [7] and in assay [8] was inactive.

Take `COc1cccc(-c2cc(C(=O)Nc3cc(Oc4ccc(O)cc4)cc([N+](=O)[O-])c3)on2)c1`: the growth inhibition is 30% in assay [1] and 89% (active) in assay [4]. For the same compound, the values for the inhibition in assay [2] and in assay [3] were 16% and 7%, respectively. Also, the result in assay [5], in assay [6], in assay [7] and in assay [8] was inactive.

Turning to `CNC(=O)c1cnc(Nc2ccc3[nH]c(=O)[nH]c3c2)nc1Nc1cccc(OC(C)C)c1`, the figures for the growth inhibition in assay [1] and in assay [4] were 94% (active) and 89% (active), respectively. Further, the inhibition was 18% in assay [2] and -8% in assay [3]. Besides, the result in assay [5], in assay [6], in assay [7] and in assay [8] was inactive.

Take `Cc1nnsc1C(=O)Nc1cccc(-c2cccc(-c3nc4ccc(F)cc4[nH]3)c2)c1`: the growth inhibition was 45% in assay [1] and 100% (active) in assay [4]. The inhibition was 35% in assay [2] and 3% in assay [3]. In addition, the outcome in assay [5], in assay [6], in assay [7] and in assay [8] was inactive.

For the compound `CN1CCN(CCCN(Cc2ccc(-c3cccc(CNCc4ccc5c(c4)OCO5)c3)cc2)C(=O)Nc2ccccc2)CC1`, the growth inhibition in assay [1] is 87% (active); in assay [4], 101% (active). Also, the inhibition was 51% (active) in assay [2] and -7% in assay [3]. Moreover, the result in assay [5], in assay [6], in assay [7] and in assay [8] was inactive.
